# Data from PubChem BioAssay AID720565 (National Center for Advancing Translational Sciences (NCATS), 2013).
# “And” between values parts separate entries of the source, which are not always exact repeats. Equal entries are not always repeated. Results filed as inconclusive are left out. Unmarked numbers belong to inactive results. The source made the active and inactive calls. Calls follow the shape of the dose curve; as a rule, active = well fitted activation curve with a large enough effect; inconclusive = small, poorly fitted or top-dose-only effect; inactive = no such curve, though single readings can be large or run the other way.
# Test: qHTS for small molecules that induce genotoxicity in ELG1 expressing cells: Confirmatory Assay for Cherry-picked Compounds; also: nearly all actives have a fitted effect of over 35% in size; as to activation: % of control where 0% means no effect
# Details: ELG1-luciferase reporter cells, luminescence, 16 h; series mostly up to 46.1 µM; activation: at the top concentration
# Excerpt: Cancer cells divide rapidly compared to normal cells in the body. During cell division, cancer cells need to duplicate their genome by DNA replication. The failure of genome duplication leads to cancer cells' death. Therefore, inhibitors of DNA replication could specifically kill cancer cells. Based on this concept, many chemotherapeutic agents were developed and have been used to treat cancer patients. However, there are a limited number of agents available in the clinical setting, and some of those that do exist have low efficacy and severe side effects. Therefore, if we can find the compounds that effectively block DNA replication either by directly damaging DNA or by inhibiting other cellular mechanisms, the options for cancer treatment will be broadened. We developed a quantitative high-throughput ELG1-luciferase reporter gene assay. Since the level of human ELG1 protein is enhanced in response to genetic stresses, increases in luciferase activity can be used to identify compounds that cause genetic stress. The data herein is the result of the confirmation assay against the cherry picked compounds selected from the primary qHTS (AID 504466). Activation is the desired outcome for this assay. NIH Chemical Genomics Center [NCGC] NIH Molecular Libraries Probe Centers Network [MLPCN] MLPCN Grant: MH092164 Assay Provider: Kyungjae Myung, National Human Genome Research Institute, NIH
# For genotoxicity screening, 2,000 cells/ well (5 uL volume) were dispensed into white, solid-bottom 1536-well plates using a solenoid-based dispenser. Following transfer of 23 nL compound or DMSO vehicle by a pin tool, the plates were incubated 16 hr at 37 C, 5% CO2. Five microliter of ONE-Glo reagent (Promega) was then added to each plate. The assay plates were incubated for 30 min at room temperature followed by quantification of the luciferase activity using the PerkinElmer ViewLux CCD-based plate reader.
# Potency is read from the fitted curve at half-maximal effect.
Structure (SMILES),Potency,activation
CC(=O)c1cc(F)ccc1OCC(=O)Nc1ccc2c(c1)OCO2,6.28 µM (active),
C=C1C(c2ccc(C)cc2)=CCc2cc(C)cc(C)c21,5 µM (active),
COc1cccc([C@@H]2Oc3ccc(OC)cc3C(=O)[C@H]2OC(=O)NS(=O)(=O)c2ccc(C)cc2)c1,15.8 µM (active),
CC(=O)Oc1ccc(-c2nc(-c3ccccc3)no2)cc1,2.81 µM (active),
CCOC(=O)N1CCN(C(=O)CSCC(=O)Nc2nc(-c3ccc(-c4ccccc4)cc3)cs2)CC1,inactive,
CC(=O)N(C)c1ccc(/C=C2\C=Cc3ccccc32)cc1,0.561 µM (active),
C(=C\c1ccc2ccccc2n1)/c1ccc2ccccc2n1,0.792 µM (active),
CN(C)c1ccc(N=Nc2ccc(/C=C/c3ccnc4ccccc34)cc2)cc1,4.45 µM (active),
COc1cc2cc(C)c(SCC(=O)N3CCOCC3)nc2cc1OC,,2.87%
C(=C\c1c[nH]c2ccccc12)/c1ccc2ccccc2n1,0.141 µM (active),
O=c1c2ccccc2oc2c1ccc1ccccc12,15.8 µM (active),
O=C(NCc1cccs1)c1cc(-c2ccccc2)on1,11.5 µM (active) and 7.06 µM (active),
COc1cccc2oc(-c3ccccc3)cc(=O)c12,4.45 µM (active),
Nc1ccc(/C=C/c2ccc3cccnc3c2)cc1,0.5 µM (active),
O=S(=O)(c1ccc2ccccc2c1)N1CCN(S(=O)(=O)c2c(F)cccc2F)CC1,14.1 µM (active),
Cn1cccc1C(=O)OCC(=O)c1c[nH]c2ccccc12,5.6 µM (active),
O=C(CSc1nnc(Cc2ccccc2)o1)Nc1ccc(Br)cn1,,-11.1%
CC(C)CN(C)c1ccc(/C=C2\C=Cc3ccccc32)cc1,14.1 µM (active),
CN(C)c1ccc(/C=C/c2ccnc3ccc(F)cc23)cc1,0.354 µM (active),
O=C1CCCC(=NNC(=O)c2cc3ccccc3cc2O)C1,15.8 µM (active),

Structure (SMILES),Potency,activation
Cc1noc(C)c1-c1ccc2ncnc(NCc3ccc(F)c(F)c3)c2c1,15.8 µM (active),
O=S(=O)(c1c(F)cccc1F)N1CCN(S(=O)(=O)c2c(F)cccc2F)CC1,15.8 µM (active),
COc1ccc(S(=O)(=O)N2CCCCC2)cc1NC(=O)c1[nH]c(C)c(C(C)=O)c1C,15.8 µM (active),
O=C(CSc1nnc(-c2ccc(F)cc2)o1)Nc1ccc(S(=O)(=O)N2CCCCCC2)cc1,,7.03%
NC(=O)C1CCN(c2cc(-c3ccc4c(c3)OCCCO4)ncn2)CC1,9.96 µM (active),
O=C(NOCc1ccccc1)c1ccccc1,8.88 µM (active),
O=C(OCC(=O)N1CCc2ccccc2C1)c1c(F)cccc1Cl,9.96 µM (active),
Nc1ccccc1NC(=O)c1ccc(CNC(=O)OCc2cccnc2)cc1,2.81 µM (active),
CCn1c(=O)n(CC)c2cc(S(=O)(=O)N3CCCCC3)c(C)cc21,,26.9%
O=C(CSCC(=O)N1CCN(c2ccccc2)CC1)Nc1nc(-c2ccc(Cl)s2)cs1,,-28.8%
CC(=O)OCC1=C[C@H]2[C@@H]3C(C)(C)[C@]3(OC(C)=O)C[C@@H](C)[C@]2(O)[C@@H]2C=C(C)C(=O)[C@@]2(O)C1,2.23 µM (active),
Cc1cc2cc3c(cc2nc1SCC(=O)N1CCOCC1)OCO3,,-9.39%
CCc1ccc(OCC(=O)Nc2ccc(-c3nc4ccccc4o3)c(O)c2)cc1,14.1 µM (active),
Cc1cc(C(=O)COC(=O)C2=COCCO2)c(C)n1-c1ccccc1,0.25 µM (active),
COc1ccccc1/C=C/c1nc2ccccc2o1,3.53 µM (active),
COc1cccc(/C=C/c2cnc3ccccc3n2)c1OC,0.397 µM (active),
CC(=O)NC12CC3CC(C1)CC(C(=O)OCC(=O)c1cc(C)n(C)c1C)(C3)C2,2.81 µM (active),
O=C(/C=C/C#Cc1cccc(NS(=O)(=O)c2ccccc2)c1)NO,3.15 µM (active),
Cc1cc(C(=O)COC(=O)c2ccc(F)cc2)c(C)n1C,2.23 µM (active),
O=C(CSc1nnc(-c2cccc(Cl)c2)o1)Nc1ccc2c(c1)OCCO2,15.8 µM (active),
